Measurements from the supplement of paper PMC10849652.
Targets with a hit are over-represented here; the source holds about 7,900 in all. About 0.6% of all pairs of compound and target were hits.

Key:
Assay in all cases: log2 fold change, soluble protein after heating vs DMSO (PISA); higher = thermal stabilisation; K562 cells, 10 uM, 30 min; active = over 0.2 and 3.5 SD of the protein, either way, in both replicates (recomputed)
[1] = compound: C#Cc1cccc(Nc2ncnc3cc(OCCOC)c(OCCOC)cc23)c1 [erlotinib]
Procedure, shortened: (§1)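 K562 cells at 2×10^6 cells/mL were given 10 μM compound for 30 min. Aliquots then went through 3 min of heating across 48°C-58°C, were pooled, and were extracted in PBS with 0.5% NP-40 at 4°C, and the supernatant after 21,000xg for 90 min was quantified by TMTpro 16plex LC-MS/MS with channel sums equalised. Thermal stability relative to control samples, from duplicates, is given as log2 fold change.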

[2] = compound: C/C(=N\NC(=O)C1=CC(=CC=C1)S(=O)(=O)N2CCOCC2)/C3=C(C=CC(=C3)Cl)O
Procedure, shortened: as §1

[3] = compound: C1=CC(=C(C=C1Cl)C2=NC3=NC=CN=C3C(=N2)NC4=CC=NC=C4)F
Procedure, shortened: as §1

[4] = compound: C1=CC(=CC=C1C2=NC3=C(N2)C=C(C=C3)C(=O)N)OC4=CC=C(C=C4)Cl
Procedure, shortened: as §1

[5] = compound: C1=CC2=C(C=CC(=C2)/C=C\3/C(=O)NC(=NCC4=CC=CS4)S3)N=C1
Procedure, shortened: as §1

[6] = compound: C1=CC2=NC=CN=C2C=C1/C=C/3\C(=O)NC(=O)S3
Procedure, shortened: as §1

[7] = compound: C1=CC=C(C=C1)C2=NC(=C(N2)C3=CC=NC=C3)C4=CC(=C(C=C4)Cl)O
Procedure, shortened: as §1

[8] = compound: C1=CC=C2C(=C1)C3=NNC4=CC=CC(=C43)C2=O
Procedure, shortened: as §1

[9] = compound: C1CCN(C1)C(=O)NC2=CC=CC(=C2)NC3=NC=C(C(=N3)NCCC4=CN=CN4)Br
Procedure, shortened: as §1

[10] = compound: C1CN(CCC1(CC2=CC=C(C=C2)Cl)N)C3=NC=NC4=C3C=CN4
Procedure, shortened: as §1

[11] = compound: C1COCCN1CCN2C3=CC=CC=C3N=C2NC(=O)C4=CC(=CC=C4)[N+](=O)[O-] [IRAK-1-4 Inhibitor I]
Procedure, shortened: as §1

[12] = compound: C=CC(=O)N1CCC[C@@H](n2nc(-c3ccc(Oc4ccccc4)cc3)c3c(N)ncnc32)C1 [ibrutinib]
Procedure, shortened: as §1

[13] = compound: CC(=O)c1cnc2ccc(-c3cc(Cl)c(O)c(Cl)c3)nc2c1N[C@H]1CC[C@H](CN(C)C)CC1
Procedure, shortened: as §1

[14] = compound: CC(C)(C)Cn1c(N)nc2ccc(-c3[nH]c(C(C)(C)C)nc3-c3ccc(F)cc3)nc21 [ralimetinib]
Procedure, shortened: as §1

[15] = compound: CC(C)(O)CC(=O)NCCn1ccc2ncnc(Nc3ccc(Oc4cccc(C(F)(F)F)c4)c(Cl)c3)c21
Procedure, shortened: as §1

[16] = compound: CC(C)C1=C2N=C(C=C(N2N=C1)NCC3=CC=CC=C3)NCCCCCCN
Procedure, shortened: as §1

[17] = compound: CC(C)C[C@@H](C=O)NC(=O)[C@H](CC(C)C)NC(=O)[C@H](CC(C)C)NC(=O)OCc1ccccc1
Procedure, shortened: as §1

[18] = compound: CC(C)N(C[C@H]1O[C@@H](n2cnc3c(N)ncnc32)[C@H](O)[C@@H]1O)[C@H]1C[C@@H](CCc2nc3cc(C(C)(C)C)ccc3[nH]2)C1 [pinometostat]
Procedure, shortened: as §1

[19] = compound: CC1=C(C(CC(=O)N1)C2=CC=C(C=C2)C(F)(F)F)C(=O)NC3=C(C=C4C(=C3)C=NN4)F
Procedure, shortened: as §1

[20] = compound: CC1=C(C2=C(C=C1)C(=O)C3=CC=CC=C3N2CCCN)C
Procedure, shortened: as §1

Measured: log2 fold change

PCK2 (UniProt Q16822)
active: [2] -0.224
inactive: [1] 0.025 | [3] 0.108 | [4] -0.009 | [5] 0.038 | [6] -0.016 | [7] -0.023 | [8] 0.072 | [9] -0.018 | [10] -0.001 | [11] -0.029 | [12] 0.021 | [13] -0.013 | [14] -0.059 | [15] -0.019 | [16] 0.063 | [17] 0.035 | [18] -0.011 | [19] -0.005 | [20] 0.053

PRKCA (UniProt P17252)
active: [13] -0.595
inactive: [1] 0.117 | [2] 0.041 | [3] 0.04 | [4] -0.009 | [5] 0.127 | [6] 0.016 | [7] -0.019 | [8] -0.006 | [9] 0.008 | [10] -0.074 | [11] 0.012 | [12] -0.02 | [14] -0.039 | [15] -0.02 | [16] -0.035 | [17] 0.104 | [18] -0.015 | [19] 0.011 | [20] 0.064

POLR2B (UniProt P30876)
inactive: [1] -0.008 | [2] -0.014 | [3] -0.025 | [4] 0.024 | [5] -0.006 | [6] 0.047 | [7] 0.045 | [8] 0.009 | [9] 0.068 | [10] -0.063 | [11] -0.095 | [12] -0.002 | [14] 0.066 | [15] -0.047 | [16] 0.08 | [17] 0.03 | [18] 0.037 | [19] -0.031 | [20] 0.03
active: [13] 0.262

PDCD6IP (UniProt Q8WUM4)
inactive: [1] 0.162 | [2] 0.167 | [3] 0.045 | [4] -0.044 | [5] 0.122 | [6] 0.014 | [7] 0.031 | [8] 0.043 | [9] -0.095 | [10] -0.122 | [11] -0.156 | [12] -0.11 | [13] -0.039 | [14] 0.046 | [15] -0.198 | [16] -0.327 | [17] 0.019 | [18] 0.084 | [19] 0.015 | [20] 0.044

POLR2M (UniProt Q6EEV4)
UniProt Q6EEV4, sequence (Q6EEV4 whole entry, looked up): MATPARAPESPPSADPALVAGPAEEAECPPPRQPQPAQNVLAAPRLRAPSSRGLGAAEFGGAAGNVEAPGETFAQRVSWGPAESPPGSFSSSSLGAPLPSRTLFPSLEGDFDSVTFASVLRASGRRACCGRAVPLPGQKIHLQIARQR
inactive: [1] -0.044 | [2] 0.096 | [3] 0.242 | [4] 0.223 | [5] -0.006 | [6] -0.001 | [8] -0.048 | [9] -0.041 | [10] 0.024 | [11] -0.014 | [12] -0.075 | [13] -0.027 | [15] -0.091 | [16] 0.128 | [18] 0.005 | [19] 0.139 | [20] 0.209

PDE4DIP isoform 4 (UniProt Q5VU43)
UniProt Q5VU43, sequence (Q5VU43 whole entry, looked up): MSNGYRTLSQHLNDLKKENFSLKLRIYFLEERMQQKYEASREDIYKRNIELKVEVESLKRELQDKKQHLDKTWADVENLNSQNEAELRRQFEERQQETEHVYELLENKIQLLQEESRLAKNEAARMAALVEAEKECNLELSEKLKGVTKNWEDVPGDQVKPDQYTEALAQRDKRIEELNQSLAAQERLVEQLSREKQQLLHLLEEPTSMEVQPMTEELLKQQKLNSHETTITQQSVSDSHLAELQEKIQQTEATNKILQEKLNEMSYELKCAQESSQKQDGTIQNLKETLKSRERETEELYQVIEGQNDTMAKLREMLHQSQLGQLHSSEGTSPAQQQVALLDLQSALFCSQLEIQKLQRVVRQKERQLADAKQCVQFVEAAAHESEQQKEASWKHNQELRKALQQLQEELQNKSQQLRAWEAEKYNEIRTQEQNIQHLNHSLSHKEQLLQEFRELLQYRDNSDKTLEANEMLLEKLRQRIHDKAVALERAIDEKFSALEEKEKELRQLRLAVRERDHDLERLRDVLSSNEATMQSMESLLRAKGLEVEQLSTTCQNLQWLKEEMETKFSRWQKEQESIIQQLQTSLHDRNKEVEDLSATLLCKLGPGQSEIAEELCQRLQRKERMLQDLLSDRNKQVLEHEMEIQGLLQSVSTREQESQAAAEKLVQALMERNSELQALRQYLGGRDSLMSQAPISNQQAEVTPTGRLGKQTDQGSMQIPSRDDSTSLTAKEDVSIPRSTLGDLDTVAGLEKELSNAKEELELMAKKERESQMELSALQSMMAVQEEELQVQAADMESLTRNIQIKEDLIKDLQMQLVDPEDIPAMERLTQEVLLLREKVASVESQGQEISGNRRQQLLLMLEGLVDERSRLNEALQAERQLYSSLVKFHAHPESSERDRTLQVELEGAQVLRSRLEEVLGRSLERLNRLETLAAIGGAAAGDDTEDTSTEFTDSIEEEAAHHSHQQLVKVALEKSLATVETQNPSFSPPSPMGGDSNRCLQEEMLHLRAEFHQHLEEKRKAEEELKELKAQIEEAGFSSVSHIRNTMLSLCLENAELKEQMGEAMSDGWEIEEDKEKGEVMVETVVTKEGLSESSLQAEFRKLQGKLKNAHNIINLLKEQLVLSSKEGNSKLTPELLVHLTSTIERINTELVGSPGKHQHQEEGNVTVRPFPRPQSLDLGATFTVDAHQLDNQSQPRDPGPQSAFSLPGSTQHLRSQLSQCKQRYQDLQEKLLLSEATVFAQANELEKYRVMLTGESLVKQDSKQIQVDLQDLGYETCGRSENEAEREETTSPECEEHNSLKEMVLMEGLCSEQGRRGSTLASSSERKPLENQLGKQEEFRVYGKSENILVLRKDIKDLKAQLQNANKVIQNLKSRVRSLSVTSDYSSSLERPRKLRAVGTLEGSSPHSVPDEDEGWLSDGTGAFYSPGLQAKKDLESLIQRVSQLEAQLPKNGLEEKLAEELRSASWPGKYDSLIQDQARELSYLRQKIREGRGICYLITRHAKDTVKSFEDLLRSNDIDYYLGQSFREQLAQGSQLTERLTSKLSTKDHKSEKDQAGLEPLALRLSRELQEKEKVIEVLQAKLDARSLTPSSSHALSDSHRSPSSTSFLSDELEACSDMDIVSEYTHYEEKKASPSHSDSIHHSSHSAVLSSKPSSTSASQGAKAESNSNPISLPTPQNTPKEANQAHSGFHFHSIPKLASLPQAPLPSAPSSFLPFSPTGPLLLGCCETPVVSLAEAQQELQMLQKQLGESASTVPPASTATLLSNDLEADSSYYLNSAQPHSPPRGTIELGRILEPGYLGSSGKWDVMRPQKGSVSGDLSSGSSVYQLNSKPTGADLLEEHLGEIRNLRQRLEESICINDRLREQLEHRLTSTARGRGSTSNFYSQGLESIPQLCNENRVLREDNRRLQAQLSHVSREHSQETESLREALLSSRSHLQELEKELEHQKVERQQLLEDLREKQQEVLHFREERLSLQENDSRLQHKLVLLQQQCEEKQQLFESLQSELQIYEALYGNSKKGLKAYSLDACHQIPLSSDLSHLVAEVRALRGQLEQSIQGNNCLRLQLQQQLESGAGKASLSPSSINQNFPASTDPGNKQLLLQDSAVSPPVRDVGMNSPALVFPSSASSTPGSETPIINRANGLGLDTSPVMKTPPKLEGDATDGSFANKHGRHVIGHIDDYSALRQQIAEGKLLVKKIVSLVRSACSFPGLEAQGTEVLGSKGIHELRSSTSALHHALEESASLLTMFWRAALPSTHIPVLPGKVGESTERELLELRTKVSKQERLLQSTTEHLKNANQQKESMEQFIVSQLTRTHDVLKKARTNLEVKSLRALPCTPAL
inactive: [1] 0.027 | [2] -0.002 | [3] 0.186 | [4] 0.01 | [5] 0.089 | [6] -0.043 | [7] -0.059 | [8] -0.02 | [9] -0.037 | [10] -0.061 | [11] -0.006 | [12] 0.001 | [13] 0.045 | [14] 0.011 | [15] -0.08 | [16] 0.035 | [17] 0.087 | [18] -0.05 | [19] 0.069 | [20] 0.088

PDE6D (UniProt O43924)
UniProt O43924, sequence (O43924 whole entry, looked up): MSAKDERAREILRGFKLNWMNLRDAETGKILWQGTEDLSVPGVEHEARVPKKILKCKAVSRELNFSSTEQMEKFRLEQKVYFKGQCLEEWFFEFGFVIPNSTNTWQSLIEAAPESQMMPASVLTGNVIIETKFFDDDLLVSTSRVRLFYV
inactive: [1] -0.094 | [2] 0.055 | [3] -0.082 | [4] -0.102 | [5] 0.078 | [6] 0.004 | [8] 0.115 | [9] 0.417 | [10] 0.028 | [11] 0.037 | [12] 0.086 | [13] -0.051 | [15] 0.003 | [16] 0.164 | [18] 0.017 | [19] -0.016 | [20] -0.01

PSMC2 (UniProt P35998)
UniProt P35998, sequence (P35998 whole entry, looked up): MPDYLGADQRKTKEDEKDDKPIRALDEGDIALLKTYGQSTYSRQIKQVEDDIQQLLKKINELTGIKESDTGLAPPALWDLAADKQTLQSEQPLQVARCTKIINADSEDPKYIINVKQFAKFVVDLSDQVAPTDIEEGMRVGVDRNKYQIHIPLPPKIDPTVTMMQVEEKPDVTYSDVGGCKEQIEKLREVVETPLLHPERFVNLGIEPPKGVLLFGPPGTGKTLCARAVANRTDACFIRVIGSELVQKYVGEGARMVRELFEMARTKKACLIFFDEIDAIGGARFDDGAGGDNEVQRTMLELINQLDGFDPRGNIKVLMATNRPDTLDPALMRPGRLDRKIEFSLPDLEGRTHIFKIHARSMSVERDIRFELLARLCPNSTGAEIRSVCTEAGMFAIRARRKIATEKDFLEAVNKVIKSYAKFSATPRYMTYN
inactive: [1] -0.05 | [2] -0.054 | [3] -0.057 | [4] 0.008 | [5] -0.001 | [6] -0.03 | [7] 0.019 | [8] 0.02 | [9] -0.007 | [10] -0.031 | [11] -0.024 | [12] -0.009 | [13] 0.079 | [14] 0.046 | [15] 0.011 | [16] 0.053 | [17] -0.183 | [18] 0.033 | [19] 0.039 | [20] -0.039

POLA2 (UniProt Q14181)
active: [16] -0.258
inactive: [1] 0.042 | [2] 0.086 | [3] 0.021 | [4] -0.033 | [5] 0.048 | [6] 0.048 | [7] -0.044 | [8] -0.013 | [9] -0.063 | [10] -0.004 | [11] 0.015 | [12] -0.038 | [13] -0.073 | [14] -0.028 | [15] -0.083 | [17] 0.011 | [18] 0.041 | [19] 0 | [20] -0.021

PMVK (UniProt Q15126)
UniProt Q15126, sequence (Q15126 whole entry, looked up): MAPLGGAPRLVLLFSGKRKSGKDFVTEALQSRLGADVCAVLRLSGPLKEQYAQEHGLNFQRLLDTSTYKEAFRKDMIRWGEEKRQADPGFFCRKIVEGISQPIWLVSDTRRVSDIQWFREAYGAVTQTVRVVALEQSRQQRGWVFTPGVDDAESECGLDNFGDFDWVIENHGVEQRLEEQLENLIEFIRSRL
inactive: [1] 0.001 | [2] -0.518 | [3] 0.006 | [4] 0.042 | [5] 0.052 | [6] -0.045 | [8] -0.115 | [9] -0.006 | [10] 0.15 | [12] -0.039 | [13] -0.069 | [15] -0.072 | [16] -0.195 | [19] 0.15 | [20] 0.061

PRMT7 (UniProt Q9NVM4)
UniProt Q9NVM4, sequence (Q9NVM4 whole entry, looked up): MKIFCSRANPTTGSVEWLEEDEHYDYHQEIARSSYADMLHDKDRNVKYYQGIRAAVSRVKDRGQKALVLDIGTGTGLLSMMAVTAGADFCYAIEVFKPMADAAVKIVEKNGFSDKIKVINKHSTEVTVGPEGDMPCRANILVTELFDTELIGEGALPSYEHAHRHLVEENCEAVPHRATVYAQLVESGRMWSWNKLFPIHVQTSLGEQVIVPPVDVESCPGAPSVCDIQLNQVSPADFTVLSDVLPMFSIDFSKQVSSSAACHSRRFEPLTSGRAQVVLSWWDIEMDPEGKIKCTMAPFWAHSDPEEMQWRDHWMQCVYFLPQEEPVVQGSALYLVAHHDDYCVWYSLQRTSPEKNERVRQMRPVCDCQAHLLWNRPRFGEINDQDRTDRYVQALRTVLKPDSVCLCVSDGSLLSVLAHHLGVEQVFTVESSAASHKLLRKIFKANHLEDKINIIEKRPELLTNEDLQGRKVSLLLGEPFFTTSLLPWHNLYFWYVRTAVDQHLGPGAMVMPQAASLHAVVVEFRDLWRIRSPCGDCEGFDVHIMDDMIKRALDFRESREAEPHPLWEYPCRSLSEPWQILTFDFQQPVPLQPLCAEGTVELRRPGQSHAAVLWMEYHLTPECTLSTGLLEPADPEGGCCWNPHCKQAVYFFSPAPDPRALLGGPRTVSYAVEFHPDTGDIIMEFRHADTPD
active: [16] -0.329
inactive: [1] 0.093 | [2] 0.132 | [3] 0.064 | [4] -0.017 | [5] 0.142 | [6] 0.018 | [7] -0.109 | [8] -0.039 | [9] 0.031 | [10] -0.031 | [11] 0.044 | [12] -0.061 | [13] -0.004 | [14] -0.005 | [15] 0.048 | [17] -0.033 | [18] 0.074 | [19] -0.022 | [20] -0.065

PTDSS1 (UniProt P48651)
active: [16] -0.585
inactive: [1] -0.076 | [2] -0.12 | [3] -0.099 | [4] 0.045 | [5] -0.031 | [6] -0.114 | [7] 0.03 | [8] 0.041 | [9] 0.016 | [10] -0.058 | [11] -0.146 | [12] 0.118 | [13] 0.021 | [14] 0.029 | [15] -0.023 | [17] 0.061 | [18] 0.212 | [19] 0.093 | [20] 0.035

PTRH2 (UniProt Q9Y3E5)
UniProt Q9Y3E5, sequence (Q9Y3E5 whole entry, looked up): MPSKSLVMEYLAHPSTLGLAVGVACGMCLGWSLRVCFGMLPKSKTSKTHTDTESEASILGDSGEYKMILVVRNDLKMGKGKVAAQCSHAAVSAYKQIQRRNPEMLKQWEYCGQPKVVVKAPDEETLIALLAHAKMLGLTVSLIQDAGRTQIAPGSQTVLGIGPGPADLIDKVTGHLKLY
inactive: [1] 0.015 | [2] 0.048 | [3] 0.125 | [4] -0.002 | [5] 0.049 | [6] -0.004 | [7] 0.169 | [8] -0.022 | [9] -0.038 | [10] 0.007 | [11] 0.059 | [12] 0.031 | [13] 0.075 | [14] 0.085 | [15] -0.065 | [16] 0.062 | [17] -0.081 | [18] -0.033 | [19] -0.008 | [20] 0.017

PSMB9 (UniProt P28065)
active: [2] -0.633
inactive: [1] -0.158 | [3] -0.116 | [4] 0.113 | [5] 0.174 | [6] -0.142 | [8] -0.006 | [11] 0.091 | [12] 0.511 | [13] 0.031 | [15] -0.01 | [16] 0.205 | [18] 0.069

PDE4A (UniProt P27815)
inactive: [1] 0.012 | [2] 0.013 | [3] 0.319 | [4] 0.024 | [5] 0.027 | [6] 0.06 | [7] -0.077 | [8] -0.01 | [9] 0.023 | [10] -0.148 | [11] 0 | [12] 0.249 | [13] 0.077 | [14] -0.056 | [15] 0.106 | [16] 0.029 | [17] 0.04 | [18] 0.019 | [20] -0.077

PATL1 (UniProt Q86TB9)
UniProt Q86TB9, sequence (Q86TB9 whole entry, looked up): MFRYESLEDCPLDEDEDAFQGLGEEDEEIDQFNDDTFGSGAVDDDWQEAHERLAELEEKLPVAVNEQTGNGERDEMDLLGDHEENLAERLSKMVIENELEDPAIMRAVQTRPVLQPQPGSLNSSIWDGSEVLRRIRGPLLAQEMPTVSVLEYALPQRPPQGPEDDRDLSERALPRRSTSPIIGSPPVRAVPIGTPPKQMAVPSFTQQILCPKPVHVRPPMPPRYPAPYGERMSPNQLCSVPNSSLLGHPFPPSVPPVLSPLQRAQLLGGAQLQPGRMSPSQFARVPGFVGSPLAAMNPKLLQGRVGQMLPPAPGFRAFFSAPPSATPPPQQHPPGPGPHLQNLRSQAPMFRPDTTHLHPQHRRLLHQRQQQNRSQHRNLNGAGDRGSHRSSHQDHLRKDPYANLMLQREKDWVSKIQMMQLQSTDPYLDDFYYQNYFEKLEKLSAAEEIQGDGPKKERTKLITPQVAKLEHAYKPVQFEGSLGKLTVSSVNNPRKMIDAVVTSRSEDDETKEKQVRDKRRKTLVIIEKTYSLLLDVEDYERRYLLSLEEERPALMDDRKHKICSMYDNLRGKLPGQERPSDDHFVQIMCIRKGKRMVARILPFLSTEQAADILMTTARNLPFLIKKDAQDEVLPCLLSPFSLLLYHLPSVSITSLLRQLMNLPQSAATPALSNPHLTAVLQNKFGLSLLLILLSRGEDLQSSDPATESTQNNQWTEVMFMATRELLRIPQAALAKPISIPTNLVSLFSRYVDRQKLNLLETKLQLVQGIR
inactive: [1] 0.044 | [2] 0.13 | [3] -0.021 | [4] 0.048 | [5] 0.01 | [6] -0.233 | [7] -0.075 | [8] 0.029 | [9] -0.071 | [10] -0.052 | [11] -0.026 | [12] -0.173 | [13] -0.312 | [14] 0.079 | [15] -0.024 | [16] -0.298 | [17] 0.033 | [18] 0.143 | [20] 0.038
